Assay results from PubChem BioAssay (NCATS).
Results filed as inconclusive are left out. Entries that show only a call come without a potency. Calls of active or inactive are those of the source. Calls follow the shape of the dose curve; as a rule, active = well fitted cell-killing curve with a large enough effect; inconclusive = small, poorly fitted or top-dose-only effect, or effect the other way; inactive = flat fitted curve, though single readings scatter.

Test: S16 Schwann cell viability assay (CellTiter-Glo assay) (AID 624031);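 also: cellular ATP luminescence as a viability measure; nearly all actives have a fitted effect of over 70% in size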
Details: S16 rat Schwann cells viability, 24 h; series mostly up to 57.5 µM
Excerpt: Charcot-Marie-Tooth-Association [CMTA]
National Center for Advancing Translational Sciences [NCATS]
Charcot-Marie-Tooth (CMT) disease was first characterized by Jean-Martin Charcot and Pierre Marie in France and, independently, by Howard Henry Tooth in England in 1886. CMT is one of the most common inherited neurological diseases, affecting approximately 1 in 2,500 Americans. […] The most prevalent type of CMT is known as CMT1A and caused by a duplication of the PMP22 gene which leads to over-expression of this protein. PMP22 is a glycosylated intrinsic membrane protein accounting for 2-5% of the myelin protein content, and its over-expression results in demyelination and subsequently axonal loss.
A pair of cellular transcription-based assays was developed in the S16 rat Schwann cell lines (Hai, M., et al., 2002) stably transfected with orthogonal reporters - firefly luciferase (Fluc) and beta-lactamase (beta-Lac) - whose expression is driven by an intronic regulatory element of the PMP22 gene (Jones, E.A., et al., 2011) to recapitulate endogenous expression of PMP22. A comprehensive library of approved drugs, the NCGC Pharmaceutical Collection (Huang, R., et al., 2011), was screened in the cross-validating platform of the orthogonal reporter assays to identify drug modulators inhibitory towards PMP22 expression.
A set of counter-screens was devised to address non-specific activity of the library. An ATP-dependent CellTiter-Glo assay (developed by Promega Corp) was utilized to control cell viability. In addition, biochemical Fluc enzyme assay was performed to assess direct inhibition of the Fluc enzymatic activity.
Hai, M., Muja, N., DeVries, G.H., Quarles, R.H. and Patel, P.I. Comparative analysis of Schwann cell lines as model systems for myelin gene transcription studies. J Neurosci Res, 2002. 69(4): pp 497-508
Huang, R., Southall, N., Wang, Y., Yasgar A., Shinn P., Jadhav, A. , Nguyen, D.-T. and Austin, C.P., The NCGC pharmaceutical collection: a comprehensive resource of clinically approved drugs enabling repurposing and chemical genomics. Sci Transl Med, 2011. 3(80): p. 80ps16.
Native S16 cells were seeded in white solid-bottom 1536 well plates at between 500-750 cells/6uL in DMEM medium containing 10% FBS, w/o phenol red. After overnight incubation at 37 degree Celsius/5% C02, 23 nL of compounds or DMSO were delivered to each well using a pin tool, followed by 24h-incubation at 37 degree Celsius/5% C02. Then one volume of CellTiter-Glo assay reagent (Promega) was added to each well for cell viability measured by a ViewLux plate reader (PerkinElmer). The % activity was determined by normalizing to the average readings from wells containing no cells relative to DMSO-treated cells (0% Activity). The concentration-effect curves were then classified based on curve quality (r2), response magnitude and degree of measured activity.

SMILES | Potency
CC(C)C1=CC2=CC[C@@H]3[C@](C)(CCC[C@@]3(C)C(=O)O)[C@H]2CC1 | inactive
O=C1CCC(c2ccccc2)(C2CCN(Cc3ccccc3)CC2)C(=O)N1 (stereo not given) | inactive
CCCOc1cc(N)ccc1C(=O)OCCN(CC)CC | inactive
O=C(O)COc1ccc(CCNS(=O)(=O)c2ccccc2)s1 | inactive
C#C[C@]1(O)CC[C@@H]2[C@H]3CCC4=CC(=O)CC[C@H]4[C@H]3C(=C)C[C@@]21CC | inactive
CC(=O)Nc1c(I)c(C(=O)O)c(I)c(N(C)C(C)=O)c1I | inactive
Cc1nc(NS(=O)(=O)c2ccc(N)cc2)nc(C)c1Br | inactive
C[C@]12CC[C@@H]3c4ccc(OC(=O)c5ccccc5)cc4CC[C@H]3[C@@H]1CC[C@@H]2O | inactive
CC/C=C\C/C=C\C/C=C\C/C=C\C/C=C\CCCC(=O)O | inactive
NC(=O)[C@H]1O[C@@H](O)[C@H](O)[C@@H](O)[C@@H]1O | inactive
CCOc1ccc(NC(=S)Nc2ccc(OCC)cc2)cc1 | inactive
OC[C@H]1O[C@@H]2O[C@H]3[C@H](O)[C@@H](O)[C@@H](O[C@H]4[C@H](O)[C@@H](O)[C@@H](O[C@H]5[C@H](O)[C@@H](O)[C@@H](O[C@H]6[C@H](O)[C@@H](O)[C@@H](O[C@H]7[C@H](O)[C@@H](O)[C@@H](O[C@H]1[C@H](O)[C@H]2O)O[C@@H]7CO)O[C@@H]6CO)O[C@@H]5CO)O[C@@H]4CO)O[C@@H]3CO | inactive
C=CCCCCCCCCC(=O)OC | inactive
O=C1c2ccccc2C(=O)C1c1ccc(F)cc1 | inactive
O=C(O)c1ccc(OCCn2ccnc2)cc1 | inactive
ClC(Cl)Cl | inactive
Cc1cccc(Nc2ncccc2C(=O)O)c1C | inactive
CC(C)O | inactive
O=[n+]1ccn([O-])c2ccccc21 | inactive
C=C(C)C1CC=C(C)CC1 (stereo not given) | inactive

SMILES | Potency
CC1CCC(NC(=O)N(CCCl)N=O)CC1 (stereo not given) | inactive
O=C(CCCCCCCCCCCCC1CCCC1)Nc1ccc(S(=O)(=O)c2ccc(NC(=O)CCCCCCCCCCCCC3CCCC3)cc2)cc1 | inactive
O=C(O[C@H]1CN2CCC1CC2)N1CCc2ccccc2[C@@H]1c1ccccc1 | inactive
COc1cc2c(cc1OC)[C@@H](Cc1cc(OC)c(OC)c(OC)c1)[N+](C)(CCCOC(=O)CC/C=C/CCC(=O)OCCC[N+]1(C)CCc3cc(OC)c(OC)cc3[C@H]1Cc1cc(OC)c(OC)c(OC)c1)CC2 (stereo not given in full) | inactive
Cc1ncc(C[n+]2csc(CCOP(=O)(O)O)c2C)c(N)n1 | inactive
CC[C@H]1OC(=O)[C@H](C)[C@@H](O[C@H]2C[C@@](C)(OC)[C@@H](O)[C@H](C)O2)[C@H](C)[C@@H](O[C@@H]2O[C@H](C)C[C@H](N(C)C)[C@H]2O)[C@](C)(O)C[C@@H](C)CN(C)[C@H](C)[C@@H](O)[C@]1(C)O | inactive
CCN(CC)C(=O)c1cccnc1 | inactive
CC(C)(COP(=O)(O)OP(=O)(O)OC[C@H]1O[C@@H](n2cnc3c(N)ncnc32)[C@H](O)[C@@H]1OP(=O)(O)O)C(O)C(=O)NCCC(=O)NCCS (stereo not given in full) | inactive
CCCCCCCCCCCCCC(=O)OCC(COP(=O)([O-])OCC[N+](C)(C)C)OC(=O)CCCCCCCCCCCCC (stereo not given) | inactive
F[Si-2](F)(F)(F)(F)F | inactive
CC(C)CCCC(C)NC(C)C (stereo not given) | inactive
O=C(NCCNCC(O)COc1ccc(O)cc1)N1CCOCC1 (stereo not given) | inactive
O=C(O)COc1ccccc1/C=N/NC(=O)c1ccncc1 | inactive
CCCc1nc(C(C)(C)O)c(C(=O)OCc2oc(=O)oc2C)n1Cc1ccc(-c2ccccc2-c2nn[nH]n2)cc1 | inactive
NCC[C@H](O)C(=O)N[C@@H]1C[C@H](N)[C@@H](O[C@H]2O[C@H](CN)CC[C@H]2N)[C@H](O)[C@H]1O[C@H]1O[C@H](CO)[C@@H](O)[C@H](N)[C@H]1O | inactive
CCc1ccc(S(=O)(=O)O)cc1 | inactive
O=C(OCc1ccccc1)c1ccc(O)cc1 | inactive
C[Se]CC[C@H](N)C(=O)O | inactive
OCC1(CO)COC(C(Cl)(Cl)Cl)OC1 | inactive
CCc1ncnc2cc(OC)c(OC)cc12 | inactive
